Shown are actives, neighbours in structure and some others; about 2.1% of the full set was active somewhere.
FUS yeast rescue: suppressors of FUS proteinopathy in yeast. S. cerevisiae FUS-expressing, growth rescue, OD600, 24 h. 390,000 compounds, 0.24% hits. AID 1347120. Potency, µM (highest dose often 76.6 µM), most hits filed as activators;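 also: plate controls were DMSO vehicle for no effect and reference control for full effect; nearly all actives have a fitted effect of over 55% in size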
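Steps: raffinose overnight preculture; dilution to OD 0.005 in 2% galactose minimal medium; compound addition (concentration series); 24hr at 30C, 99% humidity; absorbance read at 600 nm.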
TDP43 rescue: rescues yeast growth from TDP-43 toxicity; TDP-43 expressing yeast growth rescue, BacTiter-Glo, 24 h; Potency, µM (titrated, usually from 46.1 µM), without a hit: at the top dose growth rescue (activation), actives largely listed as activators; 410,000 compounds, 1.8% hits; also: % of control where 0% means no effect; nearly all actives have a fitted effect of over 50% in size
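Cell-based yeast growth screen: TDP-43 expression induced in galactose, inoculum OD600=0.02 after raffinose pregrowth to mid-log. Read-out BacTiter-Glo luminescence at 24 hr, 30 deg C; inhibition of toxicity seen as signal increase.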
Abeta rescue: restores growth of yeast expressing A-beta42 peptide. yeast expressing A-beta42, growth rescue, OD600, 48 h; response scale: 0% DMSO, 100% iron-clioquinol control. Potency, µM (doses to about 46.1 µM), hits mostly activators. 410,000 compounds, 0.063% hits. AID 1347071; also: nearly all actives have a fitted effect of over 55% in size
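Growth rescue measured by 600 nm absorbance after 48 h yeast culture at 30 C with compound. Values normalized between DMSO and an equimolar ferric chloride plus clioquinol control.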
aSyn rescue: rescues yeast growth from alpha-synuclein toxicity; Yeast expressing alpha-synuclein, growth rescue, BacTiter-Glo, 24 h; Potency, µM (highest dose often 46.1 µM), for inactives: top-dose growth rescue (activation), usual class: activators; 370,000 compounds, 0.14% hits; AID 652106; also: % of control where 0% means no effect; nearly all actives have a fitted effect of over 65% in size
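Rescue of yeast growth: cells expressing toxic alpha-synuclein, induced in galactose at OD600 0.02, incubated with compound 24 h at 30 C. ATP luminescence quantified growth; inhibitors of toxicity appear as activators.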
* marks the source's active call; other numbers are inactive results; i = inactive; ? = inconclusive; / = not tested or not shown; [ ] = remark or other dose. Calls follow the shape of the dose curve; as a rule, active = well fitted curve in the direction sought with a large enough effect; inconclusive = small, poorly fitted or top-dose-only effect, or another doubt; inactive = no such curve, though single readings can be large; an effect the other way counts as inactive or inconclusive. Potency is read from the fitted curve at half-maximal effect.

SMILES	FUS yeast rescue	TDP43 rescue	Abeta rescue	aSyn rescue
CCOC(=O)c1ccc(NCCOC)c([N+](=O)[O-])c1	i	?	i	-1%
CCc1cccc(NC(=O)CSc2n[nH]c(-c3ccccc3Cl)n2)c1	i	22%	i	/
Cc1nc2sc(C(N)=O)c(N)c2c(-c2ccc(Br)cc2)c1C(=O)Nc1ccc(Cl)cc1	?	22µM*	i	/
CCCC(=O)OC1=C(C(C)=O)N(Cc2ccccc2)S(=O)(=O)c2ccccc21	i	11µM*	i	/
COc1cccc(NC(=O)Nc2ccc3c(c2)nc(C)n3C)c1	i	4%	i	-10%
CCCCn1c(CNC(=O)C23CC4CC(CC(C4)C2)C3)nnc1SCC(=O)Nc1ccccc1	i	5%	i	/
FC(F)(F)c1cc(-c2ccco2)nc(NCc2cccs2)n1	i	20µM*	i	-11%
CCc1ccc2oc(-c3cc(N)ccc3Cl)nc2c1	i	18µM*	i	3%
COc1cccc(C(=O)NCCc2csc(-c3ccc(Cl)cc3)n2)c1	i	35µM*	i	/
COc1ccc(CNC(=O)COc2ccc(C(=O)c3ccc(F)cc3)cc2)cc1	i	22%	i	-10%
CC1(C(=O)NS(=O)(=O)Cc2ccccc2)CCN1C(=O)c1ccc(C2CCCCC2)cc1 (stereo unspecified)	i	20µM*	i	-46%
O=[N+]([O-])c1ccc(Oc2ccc(F)cc2)c2ccncc12	i	?	i	9%
Cc1nc2c(nc1C)C(=O)c1ccccc1C2=O	/	18µM*	i	-9%
CCc1ccc2oc(C(=O)N3CCN(c4ccccc4OC)CC3)cc(=O)c2c1	i	20µM*	i	14%
COc1ccc(/C=N/NC(=O)C(=O)N2CCN(c3ccccc3OC)CC2)cc1	i	-6%	i	1%
CC(C)(C)S(=O)N1Cc2cc(C(=O)NCc3ccc(Oc4ccccc4)cc3)nc(-c3cccc(-c4cc5ccccc5o4)c3)c2[C@@H]1CCO (stereo partly specified)	32µM*	22µM*	i	-32%
CN(C)c1nc(-c2ccccc2)ncc1S(=O)(=O)c1ccccc1	i	16µM*	i	10%
Cc1cccc(NC(=O)CSCC(=O)N(C)CCOc2ccc(Cl)cc2)c1	i	13µM*	i	-2%
COc1ccccc1N1CCN(C(=O)c2cc(-c3ccc(C)c(F)c3)on2)CC1	i	35µM*	i	/
Cc1ccc(C)c(Cn2nnc3c(=O)[nH]c(C4CCCN(S(=O)(=O)Cc5ccccc5)C4)nc32)c1 (stereo unspecified)	i	8%	i	1%
Nc1ccc2c(c1)C(=O)C(=O)c1ccccc1-2	i	-92%	i	-81%
COc1cccc(OC)c1C(=O)NCCc1csc(-c2ccc(Cl)cc2)n1	i	22µM*	i	/
CCOC(=O)c1c(C)n(CC)c2c1cc(O)c1ccccc12	i	0%	i	14%
CN(C)c1cc(-c2ccc(Br)cc2)oc(=O)c1Cl	i	7.9µM*	i	2%
CCOc1ccc2nc(N3CCN(C(=O)c4ccco4)CC3)sc2c1	i	?	i	/
SMILES	FUS yeast rescue	TDP43 rescue	Abeta rescue	aSyn rescue
Cc1cc(C)c(S(=O)(=O)NCCc2sc3nc(-c4ccc(F)cc4)nn3c2C)c(C)c1	i	20µM*	?	/
Cc1cccc(C(=O)O/N=C(\N)Cc2cccc3ccccc23)c1	i	-53%	i	-77%
CCOc1ccc(CCNC(=O)c2cnc3c(-c4ccccc4)c(C)nn3c2C)cc1OCC	i	4%	i	/
Cc1ccc(C)n1-c1ccc(-c2ccnc(N)n2)cc1	i	32µM*	i	11%
Cc1csc2nc(-c3cccc(NC(=O)c4ccccc4F)c3)cn12	i	-10%	i	-13%
CCCCN1C(=O)C(O)(CC(=O)c2ccc(CC)cc2)c2cc(Br)ccc21 (stereo unspecified)	i	18µM*	i	/
COc1ccc(-c2cc(C(=O)Nc3ccc(C)c(N)c3)c3ccccc3n2)cc1	14µM*	?	i	-14%
CC(O)(c1ccccc1)c1nc(/C=C/c2ccccc2)cs1 (stereo unspecified)	i	35µM*	i	-27%
CC1(C(=O)Nc2cnc3ccccc3c2)CCN1C(=O)CC(c1ccccc1)c1ccccc1 (stereo unspecified)	?	18µM*	i	1%
Cc1sc2nc(CSc3ccccc3)nc(N3CCOCC3)c2c1C	i	11µM*	i	0%
CCC(C)c1ccc(O)c(NC(=O)c2cccnc2)c1 (stereo unspecified)	i	2%	i	-12%
S=C(NCc1ccccc1)NCc1ccc(CNC(=S)NCc2ccccc2)cc1	i	8%	i	-3%
CCOC(=O)c1ccc(-c2c(-c3ccc(OC)cc3)oc(=O)c3cc(OC)c(OC)cc23)cc1F	i	4%	i	-11%
COc1cc(OC)cc(-c2sc3ccc(OC)cc3c2C#CCCO)c1	?	0%	i	2%
O=C(Nc1ccccc1N1CCN(C(=O)c2ccc(Cl)cc2)CC1)c1cccc(F)c1	i	?	i	-7%
CC(=O)Nc1ccc2nc(SCc3ccccc3)sc2c1	i	18µM*	i	/
Fc1ccc(CNc2ccn3nc(-c4ccccc4)cc3n2)cc1	?	18µM*	?	15%
Cc1cccc(Nc2ncnc3c2cnn3Cc2ccccc2)c1	i	16µM*	i	1%
Cc1[nH]c2ccccc2c1N=Nc1cccc(C(=O)O)c1	i	18µM*	i	-59%
CCOC(=O)C(=CNc1ccc(Cl)cn1)C(=O)OCC	i	11µM*	i	2%
COc1ccc(-c2noc(CSc3nc4ccccc4[nH]3)n2)cc1	i	11µM*	i	/
O=C(N/N=C\C=C\c1ccco1)C1COc2ccccc2O1 (stereo unspecified)	i	14µM*	i	13%
O=C(/C=C/c1cccc(Cl)c1)Nn1c(-c2cccs2)nc2ccccc2c1=O	i	10µM*	i	-30%
O=C(c1ccc(F)cc1F)N1CCN(c2ncccn2)CC1	i	-4%	i	0%
CC(C)(C)Cc1c(-c2ccc(Cl)cc2)nc2c(Cl)cc(C(F)(F)F)cn12	i	-14%	i	-3%
O=[N+]([O-])c1cccc(/C=N\N=C2c3ccccc3-c3ccccc32)c1O	/	-33%	i	-8%
Cc1nn(-c2ccccc2)c(OC(=O)C(C)(C)C)c1Sc1ccccc1	i	?	i	/
COc1ccc(NC2c3ncccc3C(=O)N2Cc2ccccc2)c(OC)c1 (stereo unspecified)	?	-13%	i	-13%
S=C1NC(c2ccccc2)=CC(c2ccccc2)N1 (stereo unspecified)	?	-25%	13µM*	17%

High-throughput results from PubChem BioAssay.
